Tests used:
Assay in all cases: DAPPL (digital affinity profiling via proximity ligation, sequencing); 10 mM Tris-HCl pH 7.5, 50 mM NaCl, 1 mM DTT, 4% glycerol, room temperature, 30 min; GST-TFs on glutathione beads, 16-mer random dsDNA library, 0.1% formaldehyde crosslink after washing; high values mean tight binding
Conditions in all cases: protein: recombinant; tags: N-terminal GST; dsDNA, one strand shown
ERF = target: T1, ERF (Homo sapiens, UniProt P50548 1-548)
T1 sequence: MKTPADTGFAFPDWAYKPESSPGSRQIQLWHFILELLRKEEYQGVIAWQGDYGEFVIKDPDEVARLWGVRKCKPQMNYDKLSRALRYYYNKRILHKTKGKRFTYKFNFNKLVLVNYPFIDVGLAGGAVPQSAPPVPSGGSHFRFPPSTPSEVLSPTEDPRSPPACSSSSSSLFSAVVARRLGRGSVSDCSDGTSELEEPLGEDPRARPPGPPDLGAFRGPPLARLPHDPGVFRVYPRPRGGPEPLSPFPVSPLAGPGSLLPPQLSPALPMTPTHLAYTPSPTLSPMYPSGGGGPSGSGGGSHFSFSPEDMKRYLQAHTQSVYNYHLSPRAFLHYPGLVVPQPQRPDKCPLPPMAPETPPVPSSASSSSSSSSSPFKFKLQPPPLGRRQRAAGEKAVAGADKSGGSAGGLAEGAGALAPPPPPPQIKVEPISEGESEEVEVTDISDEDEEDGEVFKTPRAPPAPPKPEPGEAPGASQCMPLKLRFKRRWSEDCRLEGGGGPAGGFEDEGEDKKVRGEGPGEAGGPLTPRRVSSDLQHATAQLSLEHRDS
Procedure, shortened: (§1)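 Human transcription factors fused to GST were expressed in yeast, captured on glutathione beads, given DNA barcodes and pooled with a GST-only negative control. Pools were incubated with 200 nmole of a 16-mer random double-stranded DNA library in Tris/NaCl/DTT/glycerol buffer at room temperature for 30 min. They were then washed, crosslinked with 0.1% formaldehyde, proximity-ligated (BsaI/T4 ligase, 1 h, 37 °C), PCR-amplified and sequenced on an Illumina NextSeq500. Binding signal is each 6-mer's read frequency for a factor divided by its frequency for the GST control.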

ETV3L = target: T2, ETV3L (Homo sapiens, UniProt Q6ZN32 1-361)
T2 sequence: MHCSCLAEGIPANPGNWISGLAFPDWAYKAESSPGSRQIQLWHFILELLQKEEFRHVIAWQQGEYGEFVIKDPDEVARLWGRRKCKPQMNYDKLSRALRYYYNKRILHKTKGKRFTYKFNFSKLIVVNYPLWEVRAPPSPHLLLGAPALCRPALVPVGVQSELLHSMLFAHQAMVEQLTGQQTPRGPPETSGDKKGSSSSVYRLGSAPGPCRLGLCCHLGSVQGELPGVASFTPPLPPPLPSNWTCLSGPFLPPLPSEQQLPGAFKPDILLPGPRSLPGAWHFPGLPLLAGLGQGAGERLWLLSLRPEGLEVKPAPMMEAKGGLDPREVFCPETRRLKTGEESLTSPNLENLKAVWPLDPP
Procedure, shortened: as §1

ETS2 = target: T3, ETS2 (Homo sapiens, UniProt P15036 1-469)
T3 sequence: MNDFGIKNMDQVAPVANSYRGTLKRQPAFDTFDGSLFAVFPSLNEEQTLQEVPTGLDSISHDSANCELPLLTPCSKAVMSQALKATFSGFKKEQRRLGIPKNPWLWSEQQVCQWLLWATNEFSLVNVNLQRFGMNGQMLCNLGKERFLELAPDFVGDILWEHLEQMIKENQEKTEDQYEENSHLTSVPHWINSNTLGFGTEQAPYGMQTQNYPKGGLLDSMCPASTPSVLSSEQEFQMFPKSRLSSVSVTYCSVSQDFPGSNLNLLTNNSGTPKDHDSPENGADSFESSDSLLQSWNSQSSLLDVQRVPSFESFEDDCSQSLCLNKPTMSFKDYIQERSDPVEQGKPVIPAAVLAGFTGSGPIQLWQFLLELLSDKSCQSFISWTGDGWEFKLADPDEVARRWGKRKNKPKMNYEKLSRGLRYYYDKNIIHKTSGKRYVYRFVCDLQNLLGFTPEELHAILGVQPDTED
Procedure, shortened: as §1

SPDEF = target: T4, SPDEF (Homo sapiens, UniProt O95238 1-335)
T4 sequence: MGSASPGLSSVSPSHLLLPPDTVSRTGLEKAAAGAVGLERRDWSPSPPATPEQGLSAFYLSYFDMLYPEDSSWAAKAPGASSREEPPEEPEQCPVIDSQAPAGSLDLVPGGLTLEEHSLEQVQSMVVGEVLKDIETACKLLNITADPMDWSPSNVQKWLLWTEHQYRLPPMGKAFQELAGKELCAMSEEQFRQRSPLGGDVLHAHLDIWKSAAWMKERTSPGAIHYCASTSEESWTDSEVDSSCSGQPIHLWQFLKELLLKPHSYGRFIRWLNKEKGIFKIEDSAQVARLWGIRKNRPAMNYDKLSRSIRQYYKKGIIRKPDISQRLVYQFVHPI
Procedure, shortened: as §1

ETV7 = target: T5, ETV7 (Homo sapiens, UniProt Q9Y603 1-341)
T5 sequence: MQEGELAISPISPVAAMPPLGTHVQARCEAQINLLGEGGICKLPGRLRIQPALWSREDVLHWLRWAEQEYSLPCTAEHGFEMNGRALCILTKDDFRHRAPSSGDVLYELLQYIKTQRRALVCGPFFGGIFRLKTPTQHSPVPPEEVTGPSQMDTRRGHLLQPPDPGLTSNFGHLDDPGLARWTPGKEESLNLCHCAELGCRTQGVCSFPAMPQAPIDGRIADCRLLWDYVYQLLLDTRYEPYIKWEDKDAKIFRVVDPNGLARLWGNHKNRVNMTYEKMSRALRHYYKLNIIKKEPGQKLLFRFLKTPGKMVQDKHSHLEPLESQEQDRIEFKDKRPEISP
Procedure, shortened: as §1

ELF5 = target: T6, ELF5 (Homo sapiens, UniProt Q9UKW6-2 1-255)
T6 sequence: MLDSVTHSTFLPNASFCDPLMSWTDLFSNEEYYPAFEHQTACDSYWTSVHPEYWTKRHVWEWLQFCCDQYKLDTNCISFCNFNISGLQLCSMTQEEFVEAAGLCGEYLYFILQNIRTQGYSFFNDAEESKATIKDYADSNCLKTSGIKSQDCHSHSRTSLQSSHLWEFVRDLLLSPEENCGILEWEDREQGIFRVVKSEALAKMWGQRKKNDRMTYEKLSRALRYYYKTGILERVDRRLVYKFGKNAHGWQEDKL
Procedure, shortened: as §1

ETV3 = target: T7, ETV3 (Homo sapiens, UniProt P41162-2 1-143)
T7 sequence: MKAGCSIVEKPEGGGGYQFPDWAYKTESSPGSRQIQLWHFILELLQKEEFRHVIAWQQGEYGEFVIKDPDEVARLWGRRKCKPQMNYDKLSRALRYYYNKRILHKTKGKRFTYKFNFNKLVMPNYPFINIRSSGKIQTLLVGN
Procedure, shortened: as §1

ETV6 = ETV6 (Homo sapiens, UniProt P41212 1-452)
Procedure, shortened: as §1

Chain of ETV6 (P41212 whole entry): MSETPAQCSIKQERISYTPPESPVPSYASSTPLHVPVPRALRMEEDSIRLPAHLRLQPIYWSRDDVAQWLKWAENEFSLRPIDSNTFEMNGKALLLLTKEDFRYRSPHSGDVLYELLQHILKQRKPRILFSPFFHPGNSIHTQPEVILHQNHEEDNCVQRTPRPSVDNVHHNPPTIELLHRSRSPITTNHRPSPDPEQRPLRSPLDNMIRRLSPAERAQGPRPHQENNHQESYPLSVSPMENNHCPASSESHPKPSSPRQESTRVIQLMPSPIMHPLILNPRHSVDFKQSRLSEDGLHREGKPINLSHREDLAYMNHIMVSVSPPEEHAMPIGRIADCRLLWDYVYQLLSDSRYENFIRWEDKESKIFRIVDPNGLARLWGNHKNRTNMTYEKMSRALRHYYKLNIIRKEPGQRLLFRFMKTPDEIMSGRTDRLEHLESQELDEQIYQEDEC

Sequence	binding signal (ERF)	binding signal (ETV3L)	binding signal (ETS2)	binding signal (SPDEF)	binding signal (ETV7)	binding signal (ELF5)	binding signal (ETV3)	binding signal (ETV6)
CCTTGA	1.27 fold enrichment (6-mer frequency, TF over GST control)	1.17 fold enrichment (6-mer frequency, TF over GST control)	1.2 fold enrichment (6-mer frequency, TF over GST control)	1.33 fold enrichment (6-mer frequency, TF over GST control)	1.14 fold enrichment (6-mer frequency, TF over GST control)	1.37 fold enrichment (6-mer frequency, TF over GST control)	1.19 fold enrichment (6-mer frequency, TF over GST control)	1.23 fold enrichment (6-mer frequency, TF over GST control)
TAACAC	1.22 fold enrichment (6-mer frequency, TF over GST control)	1.24 fold enrichment (6-mer frequency, TF over GST control)	1.29 fold enrichment (6-mer frequency, TF over GST control)	1.28 fold enrichment (6-mer frequency, TF over GST control)	1.21 fold enrichment (6-mer frequency, TF over GST control)	1.2 fold enrichment (6-mer frequency, TF over GST control)	1.22 fold enrichment (6-mer frequency, TF over GST control)	1.19 fold enrichment (6-mer frequency, TF over GST control)
ATTACC	1.18 fold enrichment (6-mer frequency, TF over GST control)	1.2 fold enrichment (6-mer frequency, TF over GST control)	1.27 fold enrichment (6-mer frequency, TF over GST control)	1.18 fold enrichment (6-mer frequency, TF over GST control)	1.28 fold enrichment (6-mer frequency, TF over GST control)	1.32 fold enrichment (6-mer frequency, TF over GST control)	1.31 fold enrichment (6-mer frequency, TF over GST control)	1.33 fold enrichment (6-mer frequency, TF over GST control)
AATACT	1.19 fold enrichment (6-mer frequency, TF over GST control)	1.24 fold enrichment (6-mer frequency, TF over GST control)	1.23 fold enrichment (6-mer frequency, TF over GST control)	1.15 fold enrichment (6-mer frequency, TF over GST control)	1.31 fold enrichment (6-mer frequency, TF over GST control)	1.37 fold enrichment (6-mer frequency, TF over GST control)	1.28 fold enrichment (6-mer frequency, TF over GST control)	1.4 fold enrichment (6-mer frequency, TF over GST control)
AATGCT	1.16 fold enrichment (6-mer frequency, TF over GST control)	1.15 fold enrichment (6-mer frequency, TF over GST control)	1.2 fold enrichment (6-mer frequency, TF over GST control)	1.11 fold enrichment (6-mer frequency, TF over GST control)	1.1 fold enrichment (6-mer frequency, TF over GST control)	1.24 fold enrichment (6-mer frequency, TF over GST control)	1.14 fold enrichment (6-mer frequency, TF over GST control)	1.32 fold enrichment (6-mer frequency, TF over GST control)
AATACG	1.23 fold enrichment (6-mer frequency, TF over GST control)	1.23 fold enrichment (6-mer frequency, TF over GST control)	1.28 fold enrichment (6-mer frequency, TF over GST control)	1.24 fold enrichment (6-mer frequency, TF over GST control)	1.12 fold enrichment (6-mer frequency, TF over GST control)	1.27 fold enrichment (6-mer frequency, TF over GST control)	1.19 fold enrichment (6-mer frequency, TF over GST control)	1.26 fold enrichment (6-mer frequency, TF over GST control)
GTTCTA	1.27 fold enrichment (6-mer frequency, TF over GST control)	1.2 fold enrichment (6-mer frequency, TF over GST control)	1.25 fold enrichment (6-mer frequency, TF over GST control)	1.19 fold enrichment (6-mer frequency, TF over GST control)	1.2 fold enrichment (6-mer frequency, TF over GST control)	1.23 fold enrichment (6-mer frequency, TF over GST control)	1.19 fold enrichment (6-mer frequency, TF over GST control)	1.24 fold enrichment (6-mer frequency, TF over GST control)
TAAACT	1.35 fold enrichment (6-mer frequency, TF over GST control)	1.17 fold enrichment (6-mer frequency, TF over GST control)	1.18 fold enrichment (6-mer frequency, TF over GST control)	1.01 fold enrichment (6-mer frequency, TF over GST control)	1.04 fold enrichment (6-mer frequency, TF over GST control)	1.16 fold enrichment (6-mer frequency, TF over GST control)	1.15 fold enrichment (6-mer frequency, TF over GST control)	1.13 fold enrichment (6-mer frequency, TF over GST control)
GCCTCG	1.14 fold enrichment (6-mer frequency, TF over GST control)	1.28 fold enrichment (6-mer frequency, TF over GST control)	1.31 fold enrichment (6-mer frequency, TF over GST control)	1.19 fold enrichment (6-mer frequency, TF over GST control)	1.26 fold enrichment (6-mer frequency, TF over GST control)	1.23 fold enrichment (6-mer frequency, TF over GST control)	1.28 fold enrichment (6-mer frequency, TF over GST control)	1.37 fold enrichment (6-mer frequency, TF over GST control)
ACTCTT	1.31 fold enrichment (6-mer frequency, TF over GST control)	1.27 fold enrichment (6-mer frequency, TF over GST control)	1.15 fold enrichment (6-mer frequency, TF over GST control)	1.18 fold enrichment (6-mer frequency, TF over GST control)	1.29 fold enrichment (6-mer frequency, TF over GST control)	1.34 fold enrichment (6-mer frequency, TF over GST control)	1.25 fold enrichment (6-mer frequency, TF over GST control)	1.25 fold enrichment (6-mer frequency, TF over GST control)
CTGTTT	1.37 fold enrichment (6-mer frequency, TF over GST control)	1.49 fold enrichment (6-mer frequency, TF over GST control)	1.45 fold enrichment (6-mer frequency, TF over GST control)	1.42 fold enrichment (6-mer frequency, TF over GST control)	1.38 fold enrichment (6-mer frequency, TF over GST control)	1.62 fold enrichment (6-mer frequency, TF over GST control)	1.36 fold enrichment (6-mer frequency, TF over GST control)	1.49 fold enrichment (6-mer frequency, TF over GST control)
CTACCA	1.26 fold enrichment (6-mer frequency, TF over GST control)	1.21 fold enrichment (6-mer frequency, TF over GST control)	1.26 fold enrichment (6-mer frequency, TF over GST control)	1.23 fold enrichment (6-mer frequency, TF over GST control)	1.29 fold enrichment (6-mer frequency, TF over GST control)	1.26 fold enrichment (6-mer frequency, TF over GST control)	1.21 fold enrichment (6-mer frequency, TF over GST control)	1.26 fold enrichment (6-mer frequency, TF over GST control)
TCCTAC	1.5 fold enrichment (6-mer frequency, TF over GST control)	1.52 fold enrichment (6-mer frequency, TF over GST control)	1.48 fold enrichment (6-mer frequency, TF over GST control)	1.43 fold enrichment (6-mer frequency, TF over GST control)	1.39 fold enrichment (6-mer frequency, TF over GST control)	1.79 fold enrichment (6-mer frequency, TF over GST control)	1.48 fold enrichment (6-mer frequency, TF over GST control)	1.47 fold enrichment (6-mer frequency, TF over GST control)
CAAAAA	1.15 fold enrichment (6-mer frequency, TF over GST control)	1.15 fold enrichment (6-mer frequency, TF over GST control)	1.12 fold enrichment (6-mer frequency, TF over GST control)	1.07 fold enrichment (6-mer frequency, TF over GST control)	1.1 fold enrichment (6-mer frequency, TF over GST control)	1.07 fold enrichment (6-mer frequency, TF over GST control)	1.12 fold enrichment (6-mer frequency, TF over GST control)	1.12 fold enrichment (6-mer frequency, TF over GST control)
ACTCAA	1.16 fold enrichment (6-mer frequency, TF over GST control)	1.21 fold enrichment (6-mer frequency, TF over GST control)	1.23 fold enrichment (6-mer frequency, TF over GST control)	1.16 fold enrichment (6-mer frequency, TF over GST control)	1.05 fold enrichment (6-mer frequency, TF over GST control)	1.15 fold enrichment (6-mer frequency, TF over GST control)	1.13 fold enrichment (6-mer frequency, TF over GST control)	1.26 fold enrichment (6-mer frequency, TF over GST control)

Reference: paper PMC7862700, “An all-to-all approach to the identification of sequence-specific readers for epigenetic DNA modifications on cytosine”
